Compound activity: PubChem BioAssay, National Center for Advancing Translational Sciences (NCATS)
Pf growth 48h: inhibits P. falciparum growth in the first generation, 48 h; P. falciparum luciferase growth in erythrocytes, 48 h; Potency, µM (series often up to 28.7 µM), actives largely listed as inhibitors; 5.9% of 310,000 active
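Cell-based growth assay: transgenic P. falciparum expressing firefly luciferase, cultured in red cells within RPMI 1640 containing 0.5% w/v Albumax, 24 mM bicarbonate and gentamycin. A drop in luciferase activity indicates inhibition.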
Shiga toxin inh: inhibitors of Shiga toxin in Vero cells. 9.2% of 290,000 active. inhibition, % at 38.7 µM. Vero cells, Shiga toxin protein synthesis inhibition reporter. AID 2315; in the data active = inhibition mostly above about 28%, no sharp cut-off; inactive = mostly below about 43%
HCMV antiviral: inhibitors of human cytomegalovirus. activity change, negative = inhibition, % at 57.5 µM. HFF cells, HCMV-luciferase reporter, 72 h; stronger effect = lower value. 4.5% of 410,000 active; in the data active = activity change below about -60%; inconclusive = no clear call, values can overlap the other calls; inactive = above about -39%
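HFF cells seeded 16 h at 37C, treated with compounds, infected with luciferase-reporter HCMV at MOI 1 PFU/cell; luciferase read at 72 h post infection, normalized to buffer-only and Salinomycin controls.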
Pf growth 96h: P. falciparum growth inhibition at 96 hour, primary screen for plastid delayed-death inhibitors | P. falciparum luciferase reporter growth, 96 h | Potency, µM (titrated, usually from 28.7 µM), actives largely listed as inhibitors | 6.9% of 320,000 active | AID 504834
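Readout is luminescence from an integrated firefly luciferase in P. falciparum. Red cells, 2% hematocrit and 0.05% parasitemia final, were cultured with compound through two parasite generations (96 hours) at 37 C, 5% CO2.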
Cycloheximide cs: counter-screen for Shiga toxin inhibitors: cycloheximide protein synthesis inhibition; cell reporter, cycloheximide protein synthesis inhibition counterscreen; max response, %; 12% of 300,000 active; in the data active = max response mostly above about 13%, no sharp cut-off; inactive = mostly below about 14%; also: read at 38.3 µM for the half of the compounds with a filed dose
A number is an active result; [ ] = dose if it differs, or a comment. The list is not random: actives were taken first. Their share in the collection is about 20%. Unless noted, calls follow the shape of the dose curve; as a rule, active = well fitted inhibition curve with a large enough effect; inconclusive = small, poorly fitted or top-dose-only effect, or another doubt; inactive = no such curve, though single readings can be large or run the other way.

How did Cc1cc(OCc2cc(C(=O)N(C)CCc3cnn(C)c3)no2)cc(C)c1Cl do in these assays?
Pf growth 48h: inactive; Shiga toxin inh: 70; HCMV antiviral: inactive; Pf growth 96h: inactive; Cycloheximide cs: 39

How did Cc1ccc(Nc2cc(C)nc(-c3ccccc3)n2)cc1 do in these assays?
Pf growth 48h: inactive; Shiga toxin inh: 91; HCMV antiviral: inactive; Pf growth 96h: inactive; Cycloheximide cs: 42

Results for COc1cc(NC(=O)c2cc(Cl)ccc2Cl)ccc1-c1cc2ccccc2oc1=O ?
Pf growth 48h: inconclusive; Shiga toxin inh: inactive; HCMV antiviral: inactive; Pf growth 96h: 12µM; Cycloheximide cs: inactive

How did CCCCCCCCN1[C@@H](CC(=O)OC)c2cc(C(F)(F)F)ccc2S1(=O)=O do in these assays?
HCMV antiviral: inactive

Results for COc1ccccc1NC(=O)C1=C(C)Nc2nc(-c3ccc(N(C)C)cc3)nn2C1c1ccncc1 (centres undefined) ?
Pf growth 48h: 15µM; Shiga toxin inh: inactive; HCMV antiviral: inactive; Pf growth 96h: 9.3µM; Cycloheximide cs: inactive

Results for O=C(c1cccs1)N1CCCC(c2nc3c(nnn3Cc3c(Cl)cccc3Cl)c(=O)[nH]2)C1 (centres undefined) ?
Pf growth 48h: 13µM; Shiga toxin inh: inactive; HCMV antiviral: inactive; Pf growth 96h: inconclusive; Cycloheximide cs: inactive

Results for CC(C)CCn1c(COc2ccccc2)n[nH]c1=S ?
Pf growth 48h: inactive[1.15 µM]; Shiga toxin inh: inactive; HCMV antiviral: -62; Pf growth 96h: inactive[1.15 µM]; Cycloheximide cs: inactive

How did O=C(Nc1ccc(Br)cc1Br)c1cccc2c1C(=O)N(C1CCCCC1)C2 do in these assays?
Pf growth 48h: inconclusive; Shiga toxin inh: inactive; HCMV antiviral: inactive; Pf growth 96h: inconclusive; Cycloheximide cs: inactive

What do the screens show for `CCN1C(=O)[C@H]2[C@@H](c3ccc(C)cc3)N3C(=O)N(c4cccc(Cl)c4)C(=O)[C@@]3(CC(C)C)[C@H]2C1=O`?
Pf growth 48h: inconclusive; HCMV antiviral: inactive; Pf growth 96h: 8.3µM

How did Cc1cc(C)cc(NC(=O)CCc2c(C)nn(-c3ccc(N4CCCCC4)nn3)c2C)c1 do in these assays?
Pf growth 48h: inactive; Shiga toxin inh: 50.6; HCMV antiviral: inactive; Pf growth 96h: inactive; Cycloheximide cs: 48.2

What do the screens show for `O=S(=O)(Nc1ccc(C(F)(F)F)cc1)c1ccc2c(c1)OCCO2`?
HCMV antiviral: inactive

How did NC(=O)C1CCN(S(=O)(=O)c2ccccc2[N+](=O)[O-])CC1 do in these assays?
Pf growth 48h: inactive; Shiga toxin inh: inactive; HCMV antiviral: inactive; Pf growth 96h: inconclusive; Cycloheximide cs: inactive

How did O=C(CC(c1ccccc1)c1ccccc1)Nc1ccc2c(c1)OCCO2 do in these assays?
Pf growth 48h: inconclusive; Shiga toxin inh: inactive; HCMV antiviral: inactive; Pf growth 96h: inactive; Cycloheximide cs: inactive

What do the screens show for `CCN(CC)CCOC(=O)C(C)(c1ccccc1)c1ccccc1`?
Pf growth 48h: inconclusive; Pf growth 96h: 11µM

Results for CCOC(=O)N1CCN(c2nc(-c3ccc(Cl)cc3)cs2)CC1 ?
Pf growth 48h: inactive; Shiga toxin inh: 46.1; HCMV antiviral: inconclusive; Pf growth 96h: inconclusive; Cycloheximide cs: 35.5

How did O=C(c1ccc(C(F)(F)F)cc1)N1CCN(S(=O)(=O)c2ccc3c(c2)OCCCO3)CC1 do in these assays?
Pf growth 48h: inactive; Shiga toxin inh: inactive; HCMV antiviral: inactive; Pf growth 96h: inactive; Cycloheximide cs: inactive

How did CC(C)c1cnc2c(c1SCC(=O)Nc1cccc([N+](=O)[O-])c1)c(=O)n(C)c(=O)n2C do in these assays?
HCMV antiviral: inactive

How did O=C(COC(=O)C1CCN(S(=O)(=O)c2ccc3c(c2)OCCO3)CC1)Nc1cccc2ccccc12 do in these assays?
Pf growth 48h: inactive; Shiga toxin inh: inactive; HCMV antiviral: inconclusive; Pf growth 96h: inactive; Cycloheximide cs: inactive

Results for COC(=O)c1ccccc1NC(=O)c1sc(Cl)nc1C ?
Pf growth 48h: inactive; Shiga toxin inh: 79.6; HCMV antiviral: inactive; Pf growth 96h: inactive; Cycloheximide cs: 14.7

What do the screens show for `COc1cccc(NC(=O)C2CCCO2)c1` (centres undefined)?
Pf growth 48h: inactive; HCMV antiviral: inactive; Pf growth 96h: inactive; Cycloheximide cs: inactive

Results for O=[N+]([O-])c1cccc(C2=NC(c3ccccc3)CO2)c1 (centres undefined) ?
Pf growth 48h: inactive; Shiga toxin inh: 81; HCMV antiviral: inactive; Pf growth 96h: inactive; Cycloheximide cs: 23

Results for Cc1ccc2c(c1)-c1cc(C)nn1C(c1cc(Br)ccc1O)N2 (centres undefined) ?
HCMV antiviral: inactive

How did COc1ccc(OC)c(NC(=O)Cc2ccc(NC3=NC4CS(=O)(=O)CC4S3)cc2)c1 (centres undefined) do in these assays?
Pf growth 48h: inactive; Shiga toxin inh: inactive; HCMV antiviral: inactive; Pf growth 96h: 11.7µM; Cycloheximide cs: inactive

Results for COC(=O)c1ccc(COC(=O)C(CCSC)NC(=O)COc2ccccc2)cc1 (centres undefined) ?
Pf growth 48h: inactive; Shiga toxin inh: inactive; HCMV antiviral: inactive; Pf growth 96h: inactive; Cycloheximide cs: inactive

How did COc1ccc2c(c1)CCCC1(CCCO2)CCCO1 (centres undefined) do in these assays?
HCMV antiviral: inactive

What do the screens show for `O=C(CN1CCOCC1)NCc1ccccc1`?
Pf growth 48h: inactive; Shiga toxin inh: inactive; HCMV antiviral: inactive; Pf growth 96h: inconclusive; Cycloheximide cs: inactive

How did O=C(COC(=O)c1ccc([N+](=O)[O-])o1)Nc1ncc(Cl)cc1Cl do in these assays?
HCMV antiviral: inactive

What do the screens show for `O=C(Nc1ccc2nc(-c3ccccn3)c(-c3ccccn3)nc2c1)N1CCOCC1`?
Pf growth 48h: inactive; Shiga toxin inh: inactive; HCMV antiviral: inconclusive; Pf growth 96h: inconclusive; Cycloheximide cs: inactive

How did O=[N+]([O-])c1ccc(Nc2ccc(Cl)cc2)nc1 do in these assays?
Pf growth 48h: inactive; Shiga toxin inh: inactive; HCMV antiviral: inactive; Pf growth 96h: inactive; Cycloheximide cs: inactive

How did CC1(c2ccccc2)O[C@@H]2C[C@H]3[C@@H]4CCC5=CC(=O)C=C[C@]5(C)[C@@]4(F)[C@@H](O)C[C@]3(C)[C@]2(C(=O)CO)O1 (some centres undefined) do in these assays?
Pf growth 48h: 0.83µM; Shiga toxin inh: inactive; HCMV antiviral: inactive; Pf growth 96h: 1.9µM; Cycloheximide cs: inactive

What do the screens show for `CC(O)C(=O)N/N=C/c1cccc2ccccc12` (centres undefined)?
Pf growth 48h: inconclusive; Shiga toxin inh: inactive; HCMV antiviral: inactive; Pf growth 96h: inactive; Cycloheximide cs: inactive

How did CCCCN1C(=O)C(CC(=O)NCCc2ccccn2)CC(C(=O)N2CCOCC2)=C1C (centres undefined) do in these assays?
HCMV antiviral: inactive

What do the screens show for `COc1ccc(C(=O)NC2CCCc3c2cnn3-c2cccc(C)c2C)o1` (centres undefined)?
Pf growth 48h: inconclusive; Shiga toxin inh: inactive; HCMV antiviral: -93; Pf growth 96h: inactive; Cycloheximide cs: inactive

What do the screens show for `CC1Cc2ccccc2N1C(=O)CSc1nc2c(c(=O)n(C)c(=O)n2C)n1Cc1ccc(F)cc1` (centres undefined)?
HCMV antiviral: -106
